# Measured values taken from publication PMC7862700, “An all-to-all approach to the identification of sequence-specific readers for epigenetic DNA modifications on cytosine”.
# Legend:
# Experiment in all cases: DAPPL (digital affinity profiling via proximity ligation, sequencing); 10 mM Tris-HCl pH 7.5, 50 mM NaCl, 1 mM DTT, 4% glycerol, room temperature, 30 min; GST-TFs on glutathione beads, 16-mer random dsDNA library, 0.1% formaldehyde crosslink after washing; high values mean tight binding
# FEV = target: T1, FEV (Homo sapiens, UniProt Q99581 1-238); details: protein: recombinant; tags: N-terminal GST; dsDNA, one strand shown
# T1 sequence: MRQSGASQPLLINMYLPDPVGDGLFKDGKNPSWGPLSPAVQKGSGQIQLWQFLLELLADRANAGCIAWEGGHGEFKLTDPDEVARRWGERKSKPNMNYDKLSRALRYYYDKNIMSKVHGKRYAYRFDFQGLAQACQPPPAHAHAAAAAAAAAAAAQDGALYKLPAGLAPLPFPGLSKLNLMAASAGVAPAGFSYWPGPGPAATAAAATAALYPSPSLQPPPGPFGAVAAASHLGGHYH
# Summary of the method: (§1)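 Pools of DNA-barcoded human transcription factors, expressed in yeast as GST fusions on glutathione beads and combined with a tag-only sample, were incubated with 200 nmole of a 16-mer random double-stranded DNA library. Incubation took 30 min at room temperature in Tris/NaCl/DTT/glycerol buffer and was followed by washing, 0.1% formaldehyde crosslinking, proximity ligation (BsaI/T4 ligase, 1 h, 37 °C), PCR amplification and sequencing on an Illumina NextSeq500. Binding signal is the ratio of a hexamer's read frequency for a factor to its frequency for the tag-only sample.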
# ETV5 = ETV5 (Homo sapiens, UniProt P41161 1-510); details: protein: recombinant; tags: N-terminal GST; dsDNA, one strand shown
# ETV5, sequence (P41161 whole entry): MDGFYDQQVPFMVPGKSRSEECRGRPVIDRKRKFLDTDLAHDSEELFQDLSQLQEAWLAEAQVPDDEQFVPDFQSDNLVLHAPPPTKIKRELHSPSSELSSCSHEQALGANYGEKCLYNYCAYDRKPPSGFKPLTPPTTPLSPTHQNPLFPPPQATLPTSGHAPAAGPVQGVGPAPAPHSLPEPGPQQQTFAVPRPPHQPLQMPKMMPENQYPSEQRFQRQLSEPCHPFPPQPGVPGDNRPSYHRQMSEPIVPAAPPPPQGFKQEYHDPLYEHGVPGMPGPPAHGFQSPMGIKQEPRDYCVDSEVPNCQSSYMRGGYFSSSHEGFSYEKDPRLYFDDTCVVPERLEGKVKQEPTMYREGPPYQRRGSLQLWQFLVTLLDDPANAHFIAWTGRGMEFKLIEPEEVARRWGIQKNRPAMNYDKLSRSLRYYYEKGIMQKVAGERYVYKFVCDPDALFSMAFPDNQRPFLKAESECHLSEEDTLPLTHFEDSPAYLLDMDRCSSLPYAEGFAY
# Summary of the method: as §1
# HSF1 = HSF1 (Homo sapiens, UniProt Q00613 1-529); details: protein: recombinant; tags: N-terminal GST; chain copies: 3; dsDNA, one strand shown
# HSF1, sequence (Q00613 whole entry): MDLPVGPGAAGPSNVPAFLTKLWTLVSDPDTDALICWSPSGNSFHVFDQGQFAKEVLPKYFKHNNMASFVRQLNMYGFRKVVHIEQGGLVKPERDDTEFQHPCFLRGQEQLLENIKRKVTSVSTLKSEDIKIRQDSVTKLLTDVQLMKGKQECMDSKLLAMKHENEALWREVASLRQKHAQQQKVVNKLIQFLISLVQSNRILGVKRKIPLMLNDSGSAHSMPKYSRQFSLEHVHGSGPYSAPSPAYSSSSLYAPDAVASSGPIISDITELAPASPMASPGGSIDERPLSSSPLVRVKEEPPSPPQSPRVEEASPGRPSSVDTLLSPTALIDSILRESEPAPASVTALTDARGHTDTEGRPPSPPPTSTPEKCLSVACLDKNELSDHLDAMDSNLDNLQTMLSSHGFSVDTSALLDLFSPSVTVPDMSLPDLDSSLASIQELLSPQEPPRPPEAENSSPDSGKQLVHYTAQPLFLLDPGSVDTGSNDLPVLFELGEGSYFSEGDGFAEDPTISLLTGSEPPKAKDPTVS
# Summary of the method: as §1
# SPIC = target: T2, SPIC (Homo sapiens, UniProt Q8N5J4 1-248); details: protein: recombinant; tags: N-terminal GST; dsDNA, one strand shown
# T2 sequence: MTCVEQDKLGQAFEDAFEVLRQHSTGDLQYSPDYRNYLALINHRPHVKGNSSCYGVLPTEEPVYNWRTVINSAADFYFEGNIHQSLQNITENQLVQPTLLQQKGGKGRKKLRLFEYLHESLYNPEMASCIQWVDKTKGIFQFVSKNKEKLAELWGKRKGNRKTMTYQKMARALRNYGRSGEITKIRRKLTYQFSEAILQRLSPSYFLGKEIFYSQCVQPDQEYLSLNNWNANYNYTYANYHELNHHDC
# Summary of the method: as §1
# ELF4 = ELF4 (Homo sapiens, UniProt Q99607 1-663); details: protein: recombinant; tags: N-terminal GST; dsDNA, one strand shown
# ELF4, sequence (Q99607 whole entry): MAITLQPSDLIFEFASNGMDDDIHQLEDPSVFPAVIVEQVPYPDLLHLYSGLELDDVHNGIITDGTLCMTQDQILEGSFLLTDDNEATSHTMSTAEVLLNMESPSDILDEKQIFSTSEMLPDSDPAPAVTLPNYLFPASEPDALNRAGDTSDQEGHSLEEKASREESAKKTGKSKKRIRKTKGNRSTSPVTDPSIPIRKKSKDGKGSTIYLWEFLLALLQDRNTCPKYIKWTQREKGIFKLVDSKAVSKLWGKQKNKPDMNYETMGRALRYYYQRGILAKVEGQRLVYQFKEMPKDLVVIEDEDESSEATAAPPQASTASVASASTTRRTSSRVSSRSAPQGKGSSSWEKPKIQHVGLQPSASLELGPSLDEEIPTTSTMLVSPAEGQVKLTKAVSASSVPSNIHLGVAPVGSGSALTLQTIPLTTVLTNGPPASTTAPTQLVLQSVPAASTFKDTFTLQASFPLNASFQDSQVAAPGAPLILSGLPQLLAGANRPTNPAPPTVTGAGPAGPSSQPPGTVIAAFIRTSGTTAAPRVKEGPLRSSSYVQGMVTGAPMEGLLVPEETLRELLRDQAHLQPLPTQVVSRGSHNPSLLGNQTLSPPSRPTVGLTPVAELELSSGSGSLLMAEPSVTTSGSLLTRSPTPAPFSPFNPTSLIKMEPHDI
# Summary of the method: as §1
# ELK4 = target: T3, ELK4 (Homo sapiens, UniProt P28324-2 1-405); details: protein: recombinant; tags: N-terminal GST; dsDNA, one strand shown
# T3 sequence: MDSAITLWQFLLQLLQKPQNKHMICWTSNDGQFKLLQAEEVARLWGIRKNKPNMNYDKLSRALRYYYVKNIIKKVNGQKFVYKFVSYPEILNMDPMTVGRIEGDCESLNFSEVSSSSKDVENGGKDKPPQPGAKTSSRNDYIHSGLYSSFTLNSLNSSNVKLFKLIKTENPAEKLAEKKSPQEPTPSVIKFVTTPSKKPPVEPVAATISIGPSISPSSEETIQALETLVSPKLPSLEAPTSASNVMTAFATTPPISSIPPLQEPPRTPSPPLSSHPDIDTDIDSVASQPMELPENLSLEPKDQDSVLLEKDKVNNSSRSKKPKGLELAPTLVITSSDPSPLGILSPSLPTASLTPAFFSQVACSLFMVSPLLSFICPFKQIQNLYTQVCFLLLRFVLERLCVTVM
# Summary of the method: as §1
# ETV2 = target: T4, ETV2 (Homo sapiens, UniProt O00321 1-342); details: protein: recombinant; tags: N-terminal GST; dsDNA, one strand shown
# T4 sequence: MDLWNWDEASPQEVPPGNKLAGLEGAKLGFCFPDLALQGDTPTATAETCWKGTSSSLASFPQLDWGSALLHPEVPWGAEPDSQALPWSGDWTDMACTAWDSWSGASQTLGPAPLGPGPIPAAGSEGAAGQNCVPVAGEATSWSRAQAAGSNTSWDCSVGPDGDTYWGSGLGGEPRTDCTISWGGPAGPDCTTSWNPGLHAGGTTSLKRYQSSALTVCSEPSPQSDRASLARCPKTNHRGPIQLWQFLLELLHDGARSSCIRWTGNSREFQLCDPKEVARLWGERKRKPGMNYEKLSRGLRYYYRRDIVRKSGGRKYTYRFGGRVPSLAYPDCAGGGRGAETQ
# Summary of the method: as §1
# ELF3 = target: T5, ELF3 (Homo sapiens, UniProt P78545 1-371); details: protein: recombinant; tags: N-terminal GST; dsDNA, one strand shown
# T5 sequence: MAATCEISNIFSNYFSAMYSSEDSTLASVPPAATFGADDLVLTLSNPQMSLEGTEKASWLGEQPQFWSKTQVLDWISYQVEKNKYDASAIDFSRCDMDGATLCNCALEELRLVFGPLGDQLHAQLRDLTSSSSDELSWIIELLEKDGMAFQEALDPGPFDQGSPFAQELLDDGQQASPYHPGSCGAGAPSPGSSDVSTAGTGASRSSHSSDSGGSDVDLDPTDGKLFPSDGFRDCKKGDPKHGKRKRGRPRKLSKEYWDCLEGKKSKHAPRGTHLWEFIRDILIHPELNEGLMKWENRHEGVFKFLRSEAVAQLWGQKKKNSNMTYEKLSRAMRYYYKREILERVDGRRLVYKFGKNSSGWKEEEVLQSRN
# Summary of the method: as §1
# CRX = CRX (Homo sapiens, UniProt O43186 1-299); details: protein: recombinant; tags: N-terminal GST; dsDNA, one strand shown
# CRX, sequence (O43186 whole entry): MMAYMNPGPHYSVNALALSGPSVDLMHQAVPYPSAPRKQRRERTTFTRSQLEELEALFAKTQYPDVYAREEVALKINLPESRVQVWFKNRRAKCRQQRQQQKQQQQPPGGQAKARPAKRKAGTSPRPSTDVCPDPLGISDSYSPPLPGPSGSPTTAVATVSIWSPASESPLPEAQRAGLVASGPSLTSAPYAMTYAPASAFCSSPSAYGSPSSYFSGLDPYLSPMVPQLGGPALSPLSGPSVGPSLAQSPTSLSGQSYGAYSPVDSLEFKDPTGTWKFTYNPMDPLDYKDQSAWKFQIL
# Summary of the method: as §1
# ETV1 = ETV1 (Homo sapiens, UniProt P50549 1-477); details: protein: recombinant; tags: N-terminal GST; dsDNA, one strand shown
# ETV1, sequence (P50549 whole entry): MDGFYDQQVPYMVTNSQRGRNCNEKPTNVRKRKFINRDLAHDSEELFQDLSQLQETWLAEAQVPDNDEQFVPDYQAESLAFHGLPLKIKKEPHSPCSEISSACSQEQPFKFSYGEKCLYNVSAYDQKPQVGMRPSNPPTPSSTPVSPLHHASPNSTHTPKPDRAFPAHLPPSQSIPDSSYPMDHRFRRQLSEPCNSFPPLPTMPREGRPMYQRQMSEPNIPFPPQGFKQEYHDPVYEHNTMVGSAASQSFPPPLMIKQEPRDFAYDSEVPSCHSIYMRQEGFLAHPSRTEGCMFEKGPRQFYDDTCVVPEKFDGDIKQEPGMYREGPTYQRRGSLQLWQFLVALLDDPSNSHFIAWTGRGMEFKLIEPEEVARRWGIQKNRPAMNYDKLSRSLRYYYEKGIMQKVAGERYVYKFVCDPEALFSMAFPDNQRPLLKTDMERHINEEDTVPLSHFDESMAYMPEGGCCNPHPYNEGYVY
# Summary of the method: as §1
# ERF = target: T6, ERF (Homo sapiens, UniProt P50548 1-548); details: protein: recombinant; tags: N-terminal GST; dsDNA, one strand shown
# T6 sequence: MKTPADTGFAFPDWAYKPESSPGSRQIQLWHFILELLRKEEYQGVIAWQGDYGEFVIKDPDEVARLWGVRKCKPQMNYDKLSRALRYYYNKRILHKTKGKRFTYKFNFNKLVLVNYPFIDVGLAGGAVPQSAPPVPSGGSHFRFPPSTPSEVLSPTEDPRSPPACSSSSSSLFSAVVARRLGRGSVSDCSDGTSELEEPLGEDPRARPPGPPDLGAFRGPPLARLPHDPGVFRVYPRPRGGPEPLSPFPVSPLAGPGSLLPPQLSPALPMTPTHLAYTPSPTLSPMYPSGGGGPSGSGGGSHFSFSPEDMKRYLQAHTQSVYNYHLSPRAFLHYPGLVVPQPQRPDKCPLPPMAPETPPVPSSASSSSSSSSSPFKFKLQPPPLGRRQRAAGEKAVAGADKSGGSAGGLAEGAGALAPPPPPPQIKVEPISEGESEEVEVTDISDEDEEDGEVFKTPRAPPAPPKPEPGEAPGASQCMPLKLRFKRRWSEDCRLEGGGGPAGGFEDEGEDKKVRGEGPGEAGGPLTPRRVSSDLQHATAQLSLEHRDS
# Summary of the method: as §1
# ETV3L = target: T7, ETV3L (Homo sapiens, UniProt Q6ZN32 1-361); details: protein: recombinant; tags: N-terminal GST; dsDNA, one strand shown
# T7 sequence: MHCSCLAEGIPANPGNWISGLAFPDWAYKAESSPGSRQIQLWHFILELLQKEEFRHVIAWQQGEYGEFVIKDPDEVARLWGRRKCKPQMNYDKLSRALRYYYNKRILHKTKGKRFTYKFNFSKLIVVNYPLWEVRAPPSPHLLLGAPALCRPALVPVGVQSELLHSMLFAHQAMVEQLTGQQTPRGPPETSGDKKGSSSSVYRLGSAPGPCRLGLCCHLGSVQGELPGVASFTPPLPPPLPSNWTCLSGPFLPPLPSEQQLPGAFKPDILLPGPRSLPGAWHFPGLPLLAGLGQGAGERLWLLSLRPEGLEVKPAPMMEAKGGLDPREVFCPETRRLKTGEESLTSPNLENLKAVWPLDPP
# Summary of the method: as §1
# ETS2 = target: T8, ETS2 (Homo sapiens, UniProt P15036 1-469); details: protein: recombinant; tags: N-terminal GST; dsDNA, one strand shown
# T8 sequence: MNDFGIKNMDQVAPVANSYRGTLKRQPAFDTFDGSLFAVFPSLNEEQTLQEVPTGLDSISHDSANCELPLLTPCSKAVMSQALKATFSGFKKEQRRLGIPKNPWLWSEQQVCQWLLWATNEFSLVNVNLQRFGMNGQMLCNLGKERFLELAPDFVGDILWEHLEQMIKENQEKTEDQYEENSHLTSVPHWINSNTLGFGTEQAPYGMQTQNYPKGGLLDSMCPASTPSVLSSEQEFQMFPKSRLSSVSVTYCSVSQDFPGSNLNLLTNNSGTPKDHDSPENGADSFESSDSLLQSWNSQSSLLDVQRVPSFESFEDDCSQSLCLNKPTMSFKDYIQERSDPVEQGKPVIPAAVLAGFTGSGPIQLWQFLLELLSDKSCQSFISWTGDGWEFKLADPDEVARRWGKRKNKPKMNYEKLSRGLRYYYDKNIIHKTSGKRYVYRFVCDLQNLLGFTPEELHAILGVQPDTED
# Summary of the method: as §1
# ETV3 = target: T9, ETV3 (Homo sapiens, UniProt P41162-2 1-143); details: protein: recombinant; tags: N-terminal GST; dsDNA, one strand shown
# T9 sequence: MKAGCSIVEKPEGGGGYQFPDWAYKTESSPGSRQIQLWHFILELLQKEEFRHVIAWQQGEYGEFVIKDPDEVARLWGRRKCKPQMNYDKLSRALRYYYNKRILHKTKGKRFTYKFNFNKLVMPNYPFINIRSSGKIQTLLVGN
# Summary of the method: as §1
# SPDEF = target: T10, SPDEF (Homo sapiens, UniProt O95238 1-335); details: protein: recombinant; tags: N-terminal GST; dsDNA, one strand shown
# T10 sequence: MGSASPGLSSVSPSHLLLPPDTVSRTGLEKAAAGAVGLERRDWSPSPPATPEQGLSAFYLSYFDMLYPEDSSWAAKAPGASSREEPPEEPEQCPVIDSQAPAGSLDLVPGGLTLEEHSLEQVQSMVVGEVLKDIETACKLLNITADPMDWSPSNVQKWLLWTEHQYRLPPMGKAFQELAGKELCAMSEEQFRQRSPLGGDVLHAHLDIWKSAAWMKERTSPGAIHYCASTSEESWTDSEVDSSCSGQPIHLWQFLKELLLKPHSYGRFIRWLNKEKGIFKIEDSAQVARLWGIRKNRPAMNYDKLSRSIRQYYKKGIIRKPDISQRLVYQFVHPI
# Summary of the method: as §1
# ELF5 = target: T11, ELF5 (Homo sapiens, UniProt Q9UKW6-2 1-255); details: protein: recombinant; tags: N-terminal GST; dsDNA, one strand shown
# T11 sequence: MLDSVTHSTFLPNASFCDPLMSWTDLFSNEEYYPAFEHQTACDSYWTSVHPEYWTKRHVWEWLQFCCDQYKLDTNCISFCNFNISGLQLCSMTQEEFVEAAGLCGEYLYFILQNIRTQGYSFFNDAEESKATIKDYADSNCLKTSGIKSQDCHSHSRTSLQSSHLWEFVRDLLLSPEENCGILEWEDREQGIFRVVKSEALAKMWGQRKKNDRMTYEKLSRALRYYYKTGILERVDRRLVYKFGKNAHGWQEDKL
# Summary of the method: as §1
# ETV6 = ETV6 (Homo sapiens, UniProt P41212 1-452); details: protein: recombinant; tags: N-terminal GST; dsDNA, one strand shown
# ETV6, sequence (P41212 whole entry): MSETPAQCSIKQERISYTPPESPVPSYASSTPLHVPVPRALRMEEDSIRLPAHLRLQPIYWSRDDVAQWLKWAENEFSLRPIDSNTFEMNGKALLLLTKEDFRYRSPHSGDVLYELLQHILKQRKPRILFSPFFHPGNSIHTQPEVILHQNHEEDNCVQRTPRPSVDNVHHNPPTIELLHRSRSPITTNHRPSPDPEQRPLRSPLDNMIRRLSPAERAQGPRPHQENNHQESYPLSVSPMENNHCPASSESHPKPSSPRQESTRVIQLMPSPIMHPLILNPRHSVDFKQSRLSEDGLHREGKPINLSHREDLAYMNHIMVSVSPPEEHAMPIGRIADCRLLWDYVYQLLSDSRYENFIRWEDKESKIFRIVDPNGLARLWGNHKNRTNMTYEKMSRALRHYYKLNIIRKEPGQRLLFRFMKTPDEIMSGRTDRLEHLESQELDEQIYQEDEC
# Summary of the method: as §1
Sequence,binding signal (FEV),binding signal (ETV5),binding signal (HSF1),binding signal (SPIC),binding signal (ELF4),binding signal (ELK4),binding signal (ETV2),binding signal (ELF3),binding signal (CRX),binding signal (ETV1),binding signal (ERF),binding signal (ETV3L),binding signal (ETS2),binding signal (ETV3),binding signal (SPDEF),binding signal (ELF5),binding signal (ETV6)
CCGAAG,"1.04 fold enrichment (6-mer frequency, TF over GST control)","1.02 fold enrichment (6-mer frequency, TF over GST control)","1.35 fold enrichment (6-mer frequency, TF over GST control)","1.23 fold enrichment (6-mer frequency, TF over GST control)","1.05 fold enrichment (6-mer frequency, TF over GST control)","1.2 fold enrichment (6-mer frequency, TF over GST control)","1.31 fold enrichment (6-mer frequency, TF over GST control)","1.02 fold enrichment (6-mer frequency, TF over GST control)","1.11 fold enrichment (6-mer frequency, TF over GST control)","1.01 fold enrichment (6-mer frequency, TF over GST control)","1.16 fold enrichment (6-mer frequency, TF over GST control)","1.02 fold enrichment (6-mer frequency, TF over GST control)","1.08 fold enrichment (6-mer frequency, TF over GST control)","1.02 fold enrichment (6-mer frequency, TF over GST control)",–,–,–
CGGCTT,"1.14 fold enrichment (6-mer frequency, TF over GST control)","1.16 fold enrichment (6-mer frequency, TF over GST control)","1.35 fold enrichment (6-mer frequency, TF over GST control)","1.13 fold enrichment (6-mer frequency, TF over GST control)","1.1 fold enrichment (6-mer frequency, TF over GST control)","1.09 fold enrichment (6-mer frequency, TF over GST control)","1.27 fold enrichment (6-mer frequency, TF over GST control)","1.15 fold enrichment (6-mer frequency, TF over GST control)","1.95 fold enrichment (6-mer frequency, TF over GST control)","1.2 fold enrichment (6-mer frequency, TF over GST control)","1.27 fold enrichment (6-mer frequency, TF over GST control)","1.1 fold enrichment (6-mer frequency, TF over GST control)","1.21 fold enrichment (6-mer frequency, TF over GST control)","1.15 fold enrichment (6-mer frequency, TF over GST control)","1.33 fold enrichment (6-mer frequency, TF over GST control)","1.19 fold enrichment (6-mer frequency, TF over GST control)","1.16 fold enrichment (6-mer frequency, TF over GST control)"
